Reference: ChEMBL document CHEMBL1961873, “Compounds: GSK PKIS; Assays: Nanosyn kinase panel” (2012)

Each compound was assayed against Tyrosine-protein kinase FRK (Homo sapiens) (UniProt P42685). Details: at 0.1 µM.
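Further: values are mean inhibition of PTK5 (FRK) kinase activity from the GSK PKIS screening set.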

Sequence of Tyrosine-protein kinase FRK (Homo sapiens) (P42685 whole entry): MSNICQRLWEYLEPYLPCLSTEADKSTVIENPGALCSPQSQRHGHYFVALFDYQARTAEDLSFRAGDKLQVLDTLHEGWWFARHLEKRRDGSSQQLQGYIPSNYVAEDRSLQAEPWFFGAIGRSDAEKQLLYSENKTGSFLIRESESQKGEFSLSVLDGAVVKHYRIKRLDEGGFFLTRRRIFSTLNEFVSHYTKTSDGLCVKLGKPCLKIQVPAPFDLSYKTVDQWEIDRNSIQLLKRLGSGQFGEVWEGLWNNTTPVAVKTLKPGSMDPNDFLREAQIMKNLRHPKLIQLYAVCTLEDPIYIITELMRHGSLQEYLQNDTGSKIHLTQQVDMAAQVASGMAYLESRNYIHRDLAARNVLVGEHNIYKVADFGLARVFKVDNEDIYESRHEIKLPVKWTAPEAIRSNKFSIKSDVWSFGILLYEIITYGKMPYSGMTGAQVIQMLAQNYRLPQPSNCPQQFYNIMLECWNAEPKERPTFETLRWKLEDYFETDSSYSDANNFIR

| Compound | inhibition [%] |
| --- | --- |
| [O-][S+]1CCN(Cc2ccc(-c3ccc4ncnc(Nc5ccc(OCc6ccccc6)c(Cl)c5)c4c3)o2)CC1 | 0.22 |
| C[C@@H](Oc1cc(-n2cnc3ccc(OC[C@@H](O)CO)cc32)sc1C(N)=O)c1ccccc1Cl | 0.8 |
| OCc1ccc(-c2nc(-c3ccccn3)c(-c3ccc4c(c3)OCO4)[nH]2)cc1 | 2.25 |
| NS(=O)(=O)c1ccc(Nc2cc(-c3cccc(O)c3)n[nH]2)cc1 | 0.88 |
| Nc1ccc(C#Cc2cncnc2Nc2ccc(OCc3cccc(F)c3)c(Cl)c2)cc1 | 0.8 |
| Cc1ccc(Nc2ccnc(Nc3cccc(C(N)=O)c3)n2)cc1O | 48.6 |
| CCCN1CCCC(c2ccc(Nc3nc(Nc4cc(F)ccc4C(N)=O)c4cc[nH]c4n3)c(OC)c2)C1 (stereo not drawn) | 7.2 |
| N#Cc1cccc(Nc2nccc(-c3cnn4ncccc34)n2)c1 | 5.2 |
| COc1cc(Nc2nccc(-c3cnn4ncccc34)n2)cc(OC)c1 | 1.76 |
| CS(=O)(=O)CCNCc1nc(-c2ccc3ncnc(Nc4ccc(OCc5cccc(C(F)(F)F)c5)cc4)c3c2)cs1 | 1.71 |
| Cc1ccc(O)cc1Nc1ccnc2ccc(S(C)(=O)=O)cc12 | 89 |
| Cc1nc(-c2ccccc2)n2nc(NCCCN3CCOCC3)ncc12 | 3.57 |
| COc1cccc(-n2ncc3c(N/N=C/c4ccc(S(C)(=O)=O)cc4)ncnc32)c1 | 0.47 |
| NC(=O)c1sc(-n2cnc3ccccc32)cc1OCc1ccccc1Br | 2.57 |
| CS(=O)(=O)Nc1cccc(-c2ccc3c(NC(=O)C4CC4)n[nH]c3c2)c1 | 0.86 |
| COc1cccc(-n2ncc3c(N/N=C/c4ccc(C)cc4)ncnc32)c1 | 2.86 |
| NS(=O)(=O)c1cccc(Nc2cc(-c3ccc(F)cc3)n[nH]2)c1 | 1.05 |

| Compound | inhibition [%] |
| --- | --- |
| COC(=O)c1ccc2c(c1)C(=Cc1cc(Br)c(O)c(Br)c1)C(=O)N2 | 1.55 |
| CCS(=O)(=O)c1ccc(OC)c(Nc2nccc(N(C)c3ccc4c(C)n[nH]c4c3)n2)c1 | 20.6 |
| O=S(=O)(CCOCc1ccc(-c2ccc3ncnc(Nc4ccc(OCc5cccc(F)c5)c(Cl)c4)c3c2)o1)c1ccccc1 | 1.09 |
| Cc1cc(-c2ccccn2)cc(C)c1/C=C/c1cncc(-c2nn[nH]n2)c1 | 1.59 |
| CN(C)C(=O)O[C@@H]1CN[C@@H](C#Cc2cc3ncnc(Nc4ccc(OCc5cccc(F)c5)c(Cl)c4)c3s2)C1 | 0.71 |
| Oc1cccc(-c2nc(-c3ccccc3)[nH]c2-c2ccncc2)c1 | 2.98 |
| CN1CCN(C(=O)c2ccc(NC(=O)Nc3ccc(N(C)c4ccnc(Nc5ccc(CS(C)(=O)=O)cc5)n4)cc3)cc2)CC1 | 1.47 |
| COc1cc(/C=N/Nc2ncnc3c2cnn3C(C)C)ccc1O | 2.61 |
| FC(F)(F)c1ccc(-c2nn3ncccc3c2-c2ccnc(Nc3ccc4c(c3)OCCO4)n2)cc1 | 1.38 |
| Nc1nccc(-c2c(-c3ccc(F)cc3)ncn2CCCN2CCOCC2)n1 | 1.5 |
| Cc1ccc(C(=O)NC2CC2)cc1-c1ccc2[nH]ncc2c1 | -2.56 |
| COc1cc2ncn(-c3cc(OCc4ccccc4S(C)(=O)=O)c(C#N)s3)c2cc1OC | 3.38 |
| COc1ccc2ncnc(Nc3ccc(OCc4ccccc4)cc3)c2c1 | 0.42 |
| COC(=O)Nc1nc2cc(Oc3ccc(NC(=O)Nc4cccc(Br)c4)cc3)ccc2[nH]1 | 2.82 |
| Cc1ccc2c(-c3ccnc(Nc4cccc(C(F)(F)F)c4)n3)c(-c3ccccc3)nn2n1 | 5 |
| COc1cc2ncnc(Nc3ccc(C)c(O)c3)c2cc1OC | 7.74 |
